The source of these data is PubChem BioAssay.

Some of the results follow. Active and inactive are the calls of the source.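 The calls were made as follows, unless noted: active = current increase at least 3 SD of the untreated controls above them in both duplicate recordings; inactive = the rest.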

The term inhibition denotes the change of the read-out against control, counted positive when it falls.

The target of the first assay is Potassium voltage-gated channel subfamily KQT member 2 (Rattus norvegicus) (UniProt O88943). Put plainly: potentiators of retigabine-insensitive KCNQ2 W236L, mechanism study for KCNQ2 potentiator project, cell-based, rat KCNQ2 W236L, CHO, automated patch clamp (AID 2558). To be noted: at 25 µM; outcome: automated patch clamp current. (In patch-clamp work, channel activity is measured electrically.)
Potassium voltage-gated channel subfamily KQT member 2 (Rattus norvegicus), sequence (O88943 whole entry W236L, looked up): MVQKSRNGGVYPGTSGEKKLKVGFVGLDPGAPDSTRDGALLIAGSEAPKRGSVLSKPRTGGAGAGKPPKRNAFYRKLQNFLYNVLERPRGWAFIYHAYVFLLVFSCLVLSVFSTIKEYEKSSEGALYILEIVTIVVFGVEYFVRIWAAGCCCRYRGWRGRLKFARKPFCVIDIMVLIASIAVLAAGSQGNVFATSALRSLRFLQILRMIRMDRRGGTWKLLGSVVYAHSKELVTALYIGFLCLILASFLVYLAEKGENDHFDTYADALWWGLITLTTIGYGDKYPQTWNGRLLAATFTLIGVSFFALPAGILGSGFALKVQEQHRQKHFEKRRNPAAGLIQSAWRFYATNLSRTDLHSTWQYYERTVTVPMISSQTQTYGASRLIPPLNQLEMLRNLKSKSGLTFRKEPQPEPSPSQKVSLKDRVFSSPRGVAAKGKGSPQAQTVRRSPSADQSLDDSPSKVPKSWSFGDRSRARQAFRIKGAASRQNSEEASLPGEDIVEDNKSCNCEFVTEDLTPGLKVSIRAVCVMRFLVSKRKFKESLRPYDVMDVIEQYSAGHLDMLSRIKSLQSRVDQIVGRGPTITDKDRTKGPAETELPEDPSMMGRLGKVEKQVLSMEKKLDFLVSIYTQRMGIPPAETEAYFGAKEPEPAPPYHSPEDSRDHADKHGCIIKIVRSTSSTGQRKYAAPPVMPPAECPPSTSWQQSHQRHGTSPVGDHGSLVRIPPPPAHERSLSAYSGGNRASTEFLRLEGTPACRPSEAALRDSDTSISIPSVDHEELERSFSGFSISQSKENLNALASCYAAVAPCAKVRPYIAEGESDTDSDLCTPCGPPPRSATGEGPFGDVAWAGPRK
In the case of `C/C(=N\NC(=O)c1ccoc1C)c1ccccc1O`, the result was inactive.

With `CCn1c2ccccc2c2cc(NC(=O)CNC)ccc21`, the outcome was inactive. Same read-out and setting: as for `O=C(NNC1=C(C(=O)C(F)(F)F)CCC1)c1ccncc1`, the entry is “inactive”; as for `Cc1ccc(NC(=O)C2CC2c2ccccc2)cc1` (stereo not given), “inactive”; as for `Cc1[nH]n(-c2cccc(Cl)c2)c(=O)c1/C=N/n1c(C)nc2ccccc2c1=O`, “inactive”. Same read-out and setting: as for `COc1cccc(NC(=O)C2C(c3ccccc3)C2(Cl)Cl)c1` (stereo not given), the entry is “inactive”; as for `CCC1(C)Cc2c(sc3[nH]c(=S)n(Cc4ccccc4)c(=O)c23)CO1` (stereo not given), “inactive”. Consider `CCn1c(O)c(N=NC2=NC(=O)CS2)c2cc(C)ccc21`, for which the result was inactive.

As to `CCn1c(=S)[nH]c2sc3c(c2c1=O)CCCCC3`, the outcome was inactive.

Regarding `CCC1(C)Cc2c(sc3nnn(CC(=O)Nc4ccc(Cl)cc4)c(=O)c23)CO1` (stereo not given), the result was inactive.

On to `Cc1cccc(NC(=S)NC(=O)c2ccc(Br)o2)c1`, for which the outcome was inactive. On the same count and under the same terms, then `CS(=O)(=O)c1sc(C(=O)NC(=S)Nc2ccc(OC(F)(F)F)cc2)c2c1C=CCC2`, with “inactive”; and `CCOC(=O)c1sc(=S)n2c1[nH]c(=O)c1ccc(C(=O)OC)cc12`, with “inactive”; and `O=C(NCc1ccc2c(c1)OCO2)c1ccc(Cl)s1`, with “inactive”.

On to `CSc1nnc(NC(=O)c2nc(S(=O)(=O)Cc3ccc(C)cc3)ncc2Cl)s1`, for which the current increase over 3SD of negative controls (%), stronger effect = higher value is 23.1% (active). `FC(F)(F)c1cccc(NC(=S)Nc2cccc(Cl)c2)c1`: the result was inactive. `CCOC(=O)c1c(NC(=S)NC)sc2c1CCCC2`: the result was inactive. As to `Oc1c(Cl)cc(Cl)cc1/C=N/c1ncn[nH]1`, the outcome was inactive.

In the case of `Cc1ccc(S(=O)(=O)N2CCN(C(=O)COC(=O)c3c(C)cc(C)cc3C)CC2)c(C)c1`, the outcome was inactive. With `CCc1ccc(NC(=O)C(=O)NNC(=O)c2cccs2)cc1`, the outcome was inactive. The same measure, in the same setting: as for `S=C(NCc1ccc(Cl)cc1)NC12CC3CC(CC(C3)C1)C2`, the entry is “inactive”. `O=C(Nc1ccc(Oc2ccccc2)cc1)c1ccco1`: the current increase over 3SD of negative controls (%), stronger effect = higher value was 9.43% (active).

`CC1=C/C(=N\OS(=O)(=O)c2ccccc2)C=CC1=O`: the outcome was inactive. Same read-out and setting: as for `CC(NC(=O)Nc1ccccc1)c1ccccc1` (stereo not given), the entry is “inactive”. For the compound `COc1ccc(NC(=O)/C(Cl)=C(/Cl)S(=O)Cc2ccc(C)cc2)cn1` (stereo not given), the outcome was inactive. On the same count and under the same terms, then `CCN(CC(=O)NC(=O)NCc1ccccc1)Cc1nc2ccccc2c(=O)[nH]1`, with “inactive”. As for `CCCCNC(=O)Nc1c(C)cc(SC#N)cc1C`, the outcome was inactive. In the case of `CC(=O)NNC(=O)c1csc(Cc2c(Cl)sc3ccc(Cl)cc23)n1`, the current increase over 3SD of negative controls (%), stronger effect = higher value is 1.62% (active). For the compound `Cc1ccc(/C=N/NC(=O)c2cc3ccccc3cc2O)o1`, the result was inactive. With `N#Cc1c(-c2ccccc2)nc(SCc2cccc(C(F)(F)F)c2)[nH]c1=O`, the outcome was inactive. On the same count and under the same terms, as for `O=C(NCc1ccc2c(c1)OCO2)C12CC3CC(CC(C3)C1)C2`, the entry is “inactive”; as for `Cc1cccc(NC(=O)CSC(N)=O)c1C`, “inactive”.

A further assay deals with Short transient receptor potential channel 4 (Mus musculus) (UniProt Q9QUQ5). The experiment in a line: mouse TRPC4 membrane potential modulation by TRPC6 hits, confirmation, selectivity assay for TRPC6 inhibitor project, cell-based, second specificity screen, HEK293 TRPC4/mu-opioid (AID 2776;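 active = compounds whose fluorescence signal differed from control wells by over 3 SD, either direction, in both duplicate plates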). To be noted: HEK293 TRPC4/MOR, membrane potential dye fluorescence, at 10 µM, channel activated by saturating DAMGO dose; stronger effect = higher value.
Short transient receptor potential channel 4 (Mus musculus), sequence (Q9QUQ5 whole entry, looked up): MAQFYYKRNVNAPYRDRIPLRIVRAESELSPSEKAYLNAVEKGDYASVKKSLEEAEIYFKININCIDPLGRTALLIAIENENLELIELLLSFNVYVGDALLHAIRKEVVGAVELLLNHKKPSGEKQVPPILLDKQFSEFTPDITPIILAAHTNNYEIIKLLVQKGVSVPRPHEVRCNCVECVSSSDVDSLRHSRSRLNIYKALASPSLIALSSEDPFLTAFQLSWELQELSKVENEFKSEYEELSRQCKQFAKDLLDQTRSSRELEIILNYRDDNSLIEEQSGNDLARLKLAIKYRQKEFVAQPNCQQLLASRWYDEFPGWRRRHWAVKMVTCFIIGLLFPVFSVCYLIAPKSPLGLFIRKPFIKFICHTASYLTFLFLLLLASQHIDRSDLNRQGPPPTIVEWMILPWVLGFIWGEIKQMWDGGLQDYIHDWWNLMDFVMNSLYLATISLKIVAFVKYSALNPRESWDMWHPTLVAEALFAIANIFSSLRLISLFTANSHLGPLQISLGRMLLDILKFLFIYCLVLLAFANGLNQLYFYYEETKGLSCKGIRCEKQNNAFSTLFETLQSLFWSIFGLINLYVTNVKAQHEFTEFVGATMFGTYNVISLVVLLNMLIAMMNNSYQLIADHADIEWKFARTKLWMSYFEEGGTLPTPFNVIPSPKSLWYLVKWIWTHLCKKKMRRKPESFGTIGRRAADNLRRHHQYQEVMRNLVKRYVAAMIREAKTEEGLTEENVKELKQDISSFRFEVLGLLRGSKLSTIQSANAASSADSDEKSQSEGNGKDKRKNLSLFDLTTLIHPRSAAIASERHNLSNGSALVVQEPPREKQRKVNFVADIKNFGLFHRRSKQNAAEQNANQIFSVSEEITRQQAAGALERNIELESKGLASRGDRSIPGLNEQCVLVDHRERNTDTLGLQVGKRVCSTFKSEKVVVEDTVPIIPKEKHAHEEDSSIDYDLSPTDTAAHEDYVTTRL
For `O=C(NC(Nc1nc2ccc([N+](=O)[O-])cc2s1)(C(F)(F)F)C(F)(F)F)c1ccccc1`, the inhibition was 45% (active).

Turning to `Cc1cc2oc3ccc(NCCC4CCCN4C)cc3c(=O)c2cc1C` (stereo not given), the inhibition is 63% (active). On the same count and under the same terms, as for `Cc1ccc2nc(C)c3c(c2c1)N(c1ccccc1)CC3`, the figure is 32% (active). For `N=c1c2c(-c3ccccc3)c(-c3ccccc3)n(Cc3ccccc3)c2ncn1CCCO`, the compound was classed as inactive.

The subject of the next assay is transient receptor potential cation channel C4 (TRPC4), mouse. The experiment in a line: mouse TRPC4 modulation by TRPC6 hits, confirmation, selectivity assay for TRPC6 inhibitor project, cell-based, HEK293 TRPC4/mu-opioid, membrane potential dye (AID 2777;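 active = rise or fall in signal beyond 3 SD of buffer-only wells in both replicate plates, either sign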;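 also: integrated kinetic ratio of fluorescence range over baseline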). The following applies: membrane potential fluorescence, at 10 µM.
Turning to `O=C(NC(Nc1nc2ccc([N+](=O)[O-])cc2s1)(C(F)(F)F)C(F)(F)F)c1ccccc1`, the activity change, negative = inhibition is 60.8% (active).

`Cc1cc2oc3ccc(NCCC4CCCN4C)cc3c(=O)c2cc1C` (stereo not given): the activity change, negative = inhibition is 8.34% (active).

As for `Cc1ccc2nc(C)c3c(c2c1)N(c1ccccc1)CC3`, the compound was classed as inactive. On the same count and under the same terms, then `N=c1c2c(-c3ccccc3)c(-c3ccccc3)n(Cc3ccccc3)c2ncn1CCCO`, with “inactive”.

Test system in a further assay: not listed separately
Put plainly: nonspecific membrane potential effects, parental HEK293, confirmation, counter-screen for TRPC6 inhibitor project, cell-based, second counter screen (AID 2779;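 active = membrane potential signal moving either way by over 3 SD of the maximum-effect control, in both duplicate plates, meaning non-specific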). The following applies: parental HEK293 membrane potential dye fluorescence; at 10 µM; maximal acetylcholine challenge after compound addition.
As to `O=C(NC(Nc1nc2ccc([N+](=O)[O-])cc2s1)(C(F)(F)F)C(F)(F)F)c1ccccc1`, the result was inactive. The same measure, in the same setting: as for `Cc1cc2oc3ccc(NCCC4CCCN4C)cc3c(=O)c2cc1C` (stereo not given), the entry is “inactive”.

With `Cc1ccc2nc(C)c3c(c2c1)N(c1ccccc1)CC3`, the result was inactive. Regarding `N=c1c2c(-c3ccccc3)c(-c3ccccc3)n(Cc3ccccc3)c2ncn1CCCO`, the outcome was inactive.

Test system in a further assay: not listed separately
The experiment in a line: membrane potential modulation in parental HEK293, confirmation, counter-screen for TRPC6 inhibitor project, cell-based (AID 2780;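 active = membrane potential signal shifting up or down by more than 3 SD of buffer-only wells, on both duplicate plates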;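 as to membrane potential signal change: plate controls were buffer EC0 wells for no effect and acetylcholine ECmax wells for full effect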). To be noted: parental HEK293 membrane potential dye fluorescence; at 10 µM. A general note: Counterscreens check selectivity or assay interference.
Consider `O=C(NC(Nc1nc2ccc([N+](=O)[O-])cc2s1)(C(F)(F)F)C(F)(F)F)c1ccccc1`, for which the membrane potential signal change is 36.6% (active).

In the case of `Cc1cc2oc3ccc(NCCC4CCCN4C)cc3c(=O)c2cc1C` (stereo not given), the membrane potential signal change is 5.47% (active). In the case of `Cc1ccc2nc(C)c3c(c2c1)N(c1ccccc1)CC3`, the membrane potential signal change is -212% (active). On to `N=c1c2c(-c3ccccc3)c(-c3ccccc3)n(Cc3ccccc3)c2ncn1CCCO`, for which the outcome was inactive.

For the next assay, the target named is Short transient receptor potential channel 6 (Mus musculus) (UniProt Q61143). The experiment in a line: mouse TRPC6 channel inhibitors, confirmation, HEK293 cells, membrane potential dye, duplicate (AID 488960;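 active = fluorescence ratio falls more than 5 SD below the full-stimulation control mean, in both duplicate runs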;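 as to inhibition: integrated fluorescence ratio of peak minus minimum over baseline after agonist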). To be noted: ACh-evoked depolarization, at 10 µM; stronger effect = higher value.
Short transient receptor potential channel 6 (Mus musculus), sequence (Q61143 whole entry, looked up): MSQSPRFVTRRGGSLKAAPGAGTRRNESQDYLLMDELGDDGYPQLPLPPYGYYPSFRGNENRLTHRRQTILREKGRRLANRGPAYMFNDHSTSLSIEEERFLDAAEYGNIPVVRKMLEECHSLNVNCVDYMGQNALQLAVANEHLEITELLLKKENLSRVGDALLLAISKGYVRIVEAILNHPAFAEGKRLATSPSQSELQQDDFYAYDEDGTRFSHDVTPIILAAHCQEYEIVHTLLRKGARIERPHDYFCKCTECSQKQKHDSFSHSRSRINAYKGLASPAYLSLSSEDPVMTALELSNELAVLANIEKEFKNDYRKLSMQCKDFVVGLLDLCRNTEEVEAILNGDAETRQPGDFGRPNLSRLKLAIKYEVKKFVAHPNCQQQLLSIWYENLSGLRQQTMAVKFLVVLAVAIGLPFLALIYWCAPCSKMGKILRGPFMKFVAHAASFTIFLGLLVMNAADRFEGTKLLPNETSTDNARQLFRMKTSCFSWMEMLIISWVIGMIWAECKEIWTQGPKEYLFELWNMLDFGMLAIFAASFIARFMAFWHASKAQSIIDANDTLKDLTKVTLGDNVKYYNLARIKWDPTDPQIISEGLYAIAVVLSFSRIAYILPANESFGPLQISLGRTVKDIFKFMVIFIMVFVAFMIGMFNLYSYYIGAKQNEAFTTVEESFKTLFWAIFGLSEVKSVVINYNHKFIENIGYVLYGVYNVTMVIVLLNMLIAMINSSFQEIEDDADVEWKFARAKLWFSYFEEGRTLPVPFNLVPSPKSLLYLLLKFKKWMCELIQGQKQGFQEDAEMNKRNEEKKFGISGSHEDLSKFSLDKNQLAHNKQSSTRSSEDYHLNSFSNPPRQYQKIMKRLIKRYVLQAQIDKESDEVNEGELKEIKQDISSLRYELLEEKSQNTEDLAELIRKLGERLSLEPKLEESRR
In the case of `O=C(NC(Nc1nc2ccc([N+](=O)[O-])cc2s1)(C(F)(F)F)C(F)(F)F)c1ccccc1`, the inhibition was 93.7% (active). As for `Cc1cc2oc3ccc(NCCC4CCCN4C)cc3c(=O)c2cc1C` (stereo not given), the compound was classed as inactive. For the compound `Cc1ccc2nc(C)c3c(c2c1)N(c1ccccc1)CC3`, the result was inactive. As for `N=c1c2c(-c3ccccc3)c(-c3ccccc3)n(Cc3ccccc3)c2ncn1CCCO`, the result was inactive.

The next assay has the same target. Put plainly: mouse TRPC6 channel activators, confirmation, HEK293 cells, membrane potential dye, duplicate (AID 488961;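 active = ratio signal rise beyond 5 SD above unstimulated control wells' mean, seen in both duplicate runs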). The following applies: HEK293-TRPC6 membrane potential dye fluorescence, FDSS, at 10 µM; stronger effect = higher value.
Consider `Cc1cc2oc3ccc(NCCC4CCCN4C)cc3c(=O)c2cc1C` (stereo not given), for which the compound was called inactive. For `Cc1ccc2nc(C)c3c(c2c1)N(c1ccccc1)CC3`, the compound was classed as inactive. As for `N=c1c2c(-c3ccccc3)c(-c3ccccc3)n(Cc3ccccc3)c2ncn1CCCO`, the call was inactive.
